The target of assay [1] is Cellular tumor antigen p53 (Homo sapiens) (UniProt P04637). Description: TOX21_p53_BLA_p3_ratio: Tox21 HCT-116 p53 Agonism Beta-lactamase Assay, Ratio, Phase 3 (AID 2283596). In outline:
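HCT116 p53-bla cells (4000/well) given compound in DMSO (217-fold dilution) after 5 h, incubated 16 h at 37C. CCF4-AM substrate 2 h at room temperature; 460/530 nm emission ratio, gain fitted against DMSO.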

Assay [2] in a line: TOX21_p53_BLA_p4_viability: Viability Assessment in the Tox21 HCT-116 p53 Agonism Beta-lactamase Assay, Phase 4 (AID 2283597).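 Also: hits lower the luminescence signal meaning cytotoxicity.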 In outline:
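Luminescent ATP readout (CellTiter-Glo, 30 min, room temperature) in the same wells as the p53 bla ratio. HCT116 cells were treated for 16 h at 37C with DMSO-dissolved compounds.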

The target of assay [3] is Cellular tumor antigen p53 (Homo sapiens) (UniProt P04637). Description: TOX21_p53_BLA_p5_ratio: Tox21 HCT-116 p53 Agonism Beta-lactamase Assay, Ratio, Phase 5 (AID 2283599). The essentials:
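HCT-116 p53-bla cells (4000/well) plated 5 h, dosed with compound (217-fold DMSO dilution) for 16 h at 37 C; CCF4-AM substrate 2 h at room temperature. Activity is the 460/530 nm emission ratio (405 nm excitation), fitted in gain-of-signal direction versus DMSO.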

Assay [4] can be described thus: TOX21_p53_BLA_p5_viability: Viability Assessment in the Tox21 HCT-116 p53 Agonism Beta-lactamase Assay, Phase 5 (AID 2283600). In outline:
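Seeded cells (4000/well) settle 5 h before compound addition. Plates then incubate 16 h at 37C, receive FRET substrate for 2 h, and finally CellTiter-Glo, with luminescence measured after a 30 min room-temperature incubation.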

In assay [5] the target is Cellular tumor antigen p53 (Homo sapiens) (UniProt P04637). Briefly: TOX21_p53_BLA_p4_ratio: Tox21 HCT-116 p53 Agonism Beta-lactamase Assay, Ratio, Phase 4 (AID 2283601). The essentials:
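HCT-116 p53 beta-lactamase reporter cells (4000/well) preincubated 5 h, then compound (217-fold dilution of DMSO stock) for 16 h at 37C. CCF4-AM substrate added 2 h at room temperature; 460/530 nm emission ratio fitted upward versus DMSO.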

Assay [6] in a line: Tanguay_ZF_120hpf_YSE_legacy: (Legacy) Oregon State University Tanguay Lab 120 Hour Post-fertilization zebrafish Assay for Yolk Sac Edema (AID 2283634).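 As to AC50: actives raise the incidence of yolk sac edema above the DMSO baseline.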 In outline: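 Single dechorionated embryos were held in sealed plates at 28C with test chemical (0.64% DMSO final) from 6 hpf until 120 hpf. Edema of the yolk sac was then recorded as a binary endpoint; non-mortality endpoints were skipped for dead embryos.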

Assay [7] in a line: Tanguay_ZF_120hpf_AXIS_legacy: (Legacy) Oregon State University Tanguay Lab 120 Hour Post-fertilization zebrafish Assay for Body Axis Malformation (AID 2283635).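 As to AC50: potency for an increased fraction of larvae scored with body axis malformation.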 In outline: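 Each dechorionated embryo was exposed alone from 6 hpf, with DMSO at 0.64% (vol/vol) and trimethyltin chloride 5 uM as positive control. Axis malformation was recorded at 120 hpf unless the embryo had died.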

A short description of assay [8]: Tanguay_ZF_120hpf_EYE_legacy: (Legacy) Oregon State University Tanguay Lab 120 Hour Post-fertilization zebrafish Assay for Eye Malformation (AID 2283636).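 Also: binary presence or absence of eye malformation scored by brightfield in 120 hpf larvae.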 In outline:
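Dechorionated Tropical 5D zebrafish embryos, one per well from 6 hpf, static exposure to 120 hpf at 28C, 0.64% DMSO. Eye malformation scored present/absent by brightfield; dead embryos not scored.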

Assay [9] can be described thus: Tanguay_ZF_120hpf_SNOU_legacy: (Legacy) Oregon State University Tanguay Lab 120 Hour Post-fertilization zebrafish Assay for Snout Malformation (AID 2283637). The essentials: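 Dechorionated tropical 5D wild-type zebrafish embryos exposed statically from 6 to 120 hpf at 28C, one per well, in 0.64% DMSO. Snout malformation scored as present/absent by brightfield at 120 hpf; dead embryos not scored.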

The nature of assay [10]: Tanguay_ZF_120hpf_MORT_legacy: (Legacy) Oregon State University Tanguay Lab 120 Hour Post-fertilization zebrafish Assay for Mortality (AID 2283633).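 As to AC50: fitted as increase in binary mortality versus DMSO negative control.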 In outline: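 Single dechorionated Tropical 5D embryos were held with test chemical (0.64% DMSO final) from 6 to 120 hpf at 28C under foil. Deaths at 24 or 120 hpf were recorded as binary calls, analysed for increase over DMSO controls.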

The structures appear in SMILES notation. Where “and” joins values, the source holds several entries; their conditions need not be identical. Equal values may be shown once. Results filed as inconclusive are left out. The source holds several records for some structures; these can differ, active in one and inactive in another. Calls of active or inactive are those of the source. The calls were made as follows: active = hit-call score of the fitted dose curve at least 0.9, where 1 is the maximum; inconclusive = response in the unintended direction; inactive = score below 0.9.

Cellular tumor antigen p53 (Homo sapiens), sequence (P04637 whole entry, looked up): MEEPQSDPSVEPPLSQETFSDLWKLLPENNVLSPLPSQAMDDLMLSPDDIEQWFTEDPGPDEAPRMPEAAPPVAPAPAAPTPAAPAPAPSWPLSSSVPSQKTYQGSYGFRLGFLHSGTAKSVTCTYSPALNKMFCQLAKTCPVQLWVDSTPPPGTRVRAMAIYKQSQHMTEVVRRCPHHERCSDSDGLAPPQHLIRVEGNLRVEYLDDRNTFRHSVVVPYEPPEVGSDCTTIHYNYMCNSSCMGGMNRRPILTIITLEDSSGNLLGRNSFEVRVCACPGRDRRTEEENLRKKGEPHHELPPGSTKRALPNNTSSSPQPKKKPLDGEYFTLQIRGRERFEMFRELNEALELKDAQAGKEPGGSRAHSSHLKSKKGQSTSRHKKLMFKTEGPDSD

Take `COP(=O)(OC)C(O)C(Cl)(Cl)Cl` (stereo not drawn): the result in assay [1], in assay [2], in [3], in assay [4], in [5] and in [7] was inactive. Besides, the result in assay [8] and in [9] was inactive. Further, the half-maximal activity concentration (AC50) in assay [6] is 56.1 µM (active).

Regarding `CC1(C(=O)Nc2ccc(O)c(Cl)c2Cl)CCCCC1`, the result in assay [1], in assay [2], in assay [3], in assay [4], in assay [5] and in assay [6] was inactive. The result in assay [7], in assay [8] and in assay [9] was inactive.

With `CCc1cccc(C)c1N(C(=O)CCl)C(C)COC` (stereo not drawn), the result in [1], in [2], in assay [3], in [4], in assay [5] and in [10] was inactive. Besides, the molecule was called inactive in [6], in [7], in assay [8] and in [9].

As for `CC(C)N(C(=O)SCC(Cl)=C(Cl)Cl)C(C)C`, the outcome in assay [1], in assay [2], in assay [3], in assay [4], in [5] and in assay [10] was inactive. The outcome in [6], in assay [7], in assay [8] and in [9] was inactive.

With `C#CCC1=C(C)C(OC(=O)C2C(C=C(C)C)C2(C)C)CC1=O` (stereo not drawn), the result in assay [1], in [2], in assay [3], in [4], in assay [5] and in assay [6] was inactive. In addition, the molecule was classed as inactive in [8] and in assay [9].

With `COc1cc(OC)nc(Sc2cccc(Cl)c2C(=O)O)n1`, the result in assay [1], in [2], in assay [3], in assay [4], in [5] and in assay [6] was inactive. Moreover, the molecule was called inactive in assay [7], in assay [8] and in assay [9].

On to `O=c1ccc(=O)[nH][nH]1`, for which the result in assay [1], in assay [2], in assay [3], in assay [4], in [5] and in assay [8] was inactive. Moreover, the AC50 in [6] is 25.4 µM (active); in assay [7], 51.7 µM (active).

In the case of `CCCOCC(=Nc1ccc(Cl)cc1C(F)(F)F)n1ccnc1`, the AC50 was 68.1 µM (active) in [1]; 24.9 µM (active) in assay [2]; 48.5 µM (active) in assay [3]; 31.2 µM (active) in assay [4]; 46.2 µM (active) in assay [5]. Further, the call in assay [10], in [6], in assay [7] and in assay [9] was inactive.

On to `CSC1=N[C@@](C)(c2ccccc2)C(=O)N1Nc1ccccc1`, for which the result in [1], in [2], in [3], in [4], in assay [5] and in assay [7] was inactive. In addition, the outcome in [8] and in assay [9] was inactive. Besides, the AC50 in assay [6] was 3.52 µM (active).

`S=C1NCCN1`: the result in [1], in assay [2], in assay [3], in [4], in assay [5] and in [6] was inactive. The result in assay [7], in [8] and in assay [9] was inactive.

On to `CCOP(=S)(OCC)Oc1ccc2c(C)c(Cl)c(=O)oc2c1`, for which the result in assay [1], in [2], in [3], in assay [4], in assay [5] and in assay [10] was inactive. The outcome in assay [6], in assay [7], in assay [8] and in assay [9] was inactive.

In the case of `C#CC(C)(C)NC(=O)c1cc(Cl)cc(Cl)c1`, the outcome in [1], in assay [2], in assay [3], in [4], in assay [5] and in assay [10] was inactive. Besides, the call in assay [6] and in assay [7] was inactive.

As to `CNC(=O)ON=C(SC)C(=O)N(C)C`, the result in assay [1], in [2], in [3], in [4], in assay [5] and in assay [10] was inactive. Also, the molecule was called inactive in [6], in [7], in [8] and in [9].

For `N#CSCSC#N`, the AC50 is 14.9 µM (active) and 8.68 µM (active) in assay [1]; 51.1 µM (active) and 61.9 µM (active) in [2]; 18.8 µM (active) and 15.9 µM (active) in assay [3]; 66.3 µM (active) and 68.4 µM (active) in assay [4]; 36.5 µM (active) and 18.1 µM (active) in assay [5]; 34.6 µM (active) in assay [10]. The molecule was classed as inactive in assay [6], in assay [7], in [8] and in assay [9].

For the molecule `CCC(=O)Nc1ccc(Cl)c(Cl)c1`, the AC50 in [1] is 72.7 µM (active). The outcome in assay [1], in assay [2], in assay [3], in assay [4], in [5] and in [6] was inactive. In addition, the molecule was classed as inactive in assay [7], in [8] and in assay [9].
